Results filed as inconclusive are left out. Values without a mark were called inactive. The source made the active and inactive calls. Calls come from the whole dose curve; as a rule, active = well fitted cell-killing curve with a large enough effect; inconclusive = small, poorly fitted or top-dose-only effect, or effect the other way; inactive = no such curve, though single readings can be large or run the other way.
Test: Quantitative High-Throughput drug screen in 47 multiple myeloma cell lines against the NCATS MIPE library collection: RPMI8226_ATCC cell viability assay (AID 1919871); note: nearly all actives have a fitted effect of over 30% in size
Conditions: RPMI8226 myeloma viability, CellTiter-Glo ATP luminescence, 48 h; series mostly up to 45.8 µM; viability (% of control): at the top concentration
Method in brief: (§1)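 Inhibition of viability over 48 h was scored by ATP content (CellTiter-Glo) in 500-cell wells. Zero and full viability were defined by media-only and DMSO-only wells.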
For `Nc1nc2c(c(=O)[nH]1)N(C=O)[C@H](CNc1ccc(C(=O)N[C@@H](CCC(=O)O)C(=O)O)cc1)CN2`, the “viability (% of control)” value was 138%.
For `N=c1ccn2c(n1)O[C@H]1[C@@H](O)[C@@H](CO)O[C@H]12`, the “viability (% of control)” value was 116%.
With `O=C1NCCc2[nH]c(-c3ccncc3)cc21` the Potency was 16.6 µM (active).
For `CO[C@@H]1[C@@H](O)[C@H](O)[C@@H](n2c3c(Cl)cccc3c3c4c(c5c6cccc(Cl)c6[nH]c5c32)C(=O)NC4=O)O[C@@H]1CO`, the Potency was 2.35 µM (active).
For `FC(F)c1nc2ccccc2n1-c1nc(N2CCOCC2)nc(N2CCOCC2)n1`, the Potency was 0.296 µM (active).
For `CCCCCN=C(N)NN=Cc1c[nH]c2ccc(OC)cc12`, the Potency was 14.8 µM (active).
With `CC(C)(C)[N+]([O-])=Cc1ccc(S(=O)(=O)O)cc1S(=O)(=O)O` the “viability (% of control)” value was 120%.
With `C[C@H]1C[C@H]2[C@@H]3CCC4=CC(=O)C=C[C@]4(C)[C@@H]3C(=O)C[C@]2(C)[C@@]1(O)C(=O)CO` the “viability (% of control)” value was 97.7%.
With `O=c1ccn([C@@H]2O[C@H](CO)[C@H](O)[C@@H]2F)c(=O)[nH]1` the “viability (% of control)” value was 114%.
For `O=C(O)CCCCC(CCSCc1ccccc1)SCc1ccccc1` (stereo not drawn), the “viability (% of control)” value was 122%.

Test: Quantitative High-Throughput drug screen in 47 multiple myeloma cell lines against the NCATS MIPE library collection: OPM2_DSMZ cell viability assay (AID 1919872); note: nearly all actives have a fitted effect of over 30% in size
Conditions: OPM2 myeloma viability, CellTiter-Glo ATP luminescence, 48 h; series mostly up to 45.8 µM; viability (% of DMSO): at the top concentration
Method in brief: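 CellTiter-Glo luminescence (ATP) after 48 h compound exposure, 37C/5% CO2; 500 cells/well; MIPE 4.0 approved/investigational drugs pinned in; DMSO = 100%, media only = 0% viability.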
For `Nc1nc2c(c(=O)[nH]1)N(C=O)[C@H](CNc1ccc(C(=O)N[C@@H](CCC(=O)O)C(=O)O)cc1)CN2`, the “viability (% of DMSO)” value was 125%.
For `C[C@H](NC(=O)Cc1cc(F)cc(F)c1)C(=O)N[C@H](C(=O)OC(C)(C)C)c1ccccc1`, the “viability (% of DMSO)” value was 101%.
With `N=c1ccn2c(n1)O[C@H]1[C@@H](O)[C@@H](CO)O[C@H]12` the “viability (% of DMSO)” value was 100%.
In the case of `CC(=O)SCC(Cc1ccccc1)C(=O)NCC(=O)OCc1ccccc1` (stereo not drawn), the Potency is reported as 5.9 µM (active).
In the case of `CN1C(C(=O)Nc2ccccn2)=C(O)c2sc(Cl)cc2S1(=O)=O`, the “viability (% of DMSO)” value is reported as 109%.
With `COc1cc(OC)c(NC(=O)Nc2cc(C)on2)cc1Cl` the “viability (% of DMSO)” value was 124%.
With `COc1cc([C@@H]2c3cc4c(cc3[C@@H](O[C@@H]3O[C@@H]5CO[C@@H](c6cccs6)O[C@@H]5[C@H](O)[C@@H]3O)[C@H]3COC(=O)[C@H]23)OCO4)cc(OC)c1O` the Potency was 4.18 µM (active).
For `CC1(C)[C@H](O[C@H]2O[C@H](C(=O)O)[C@@H](O)[C@H](O)[C@H]2O[C@@H]2O[C@H](C(=O)O)[C@@H](O)[C@H](O)[C@H]2O)CC[C@@]2(C)[C@H]1CC[C@]1(C)[C@H]2C(=O)C=C2[C@H]3C[C@@](C)(C(=O)O)CC[C@]3(C)CC[C@]21C`, the “viability (% of DMSO)” value was 123%.
For `O=C1NCCc2[nH]c(-c3ccncc3)cc21`, the Potency was 14.8 µM (active).
In the case of `O=C(Nc1ccc(Oc2ccnc3[nH]ccc23)c(F)c1)c1cccn(-c2ccc(F)cc2)c1=O`, the “viability (% of DMSO)” value is reported as 93.3%.
In the case of `O=C(c1ccc(F)cc1)N1CCC[C@H](c2nc(-c3ccc(F)cc3)no2)C1`, the “viability (% of DMSO)” value is reported as 99.1%.
In the case of `CO[C@@H]1[C@@H](O)[C@H](O)[C@@H](n2c3c(Cl)cccc3c3c4c(c5c6cccc(Cl)c6[nH]c5c32)C(=O)NC4=O)O[C@@H]1CO`, the Potency is reported as 5.9 µM (active).
In the case of `FC(F)c1nc2ccccc2n1-c1nc(N2CCOCC2)nc(N2CCOCC2)n1`, the Potency is reported as 2.09 µM (active).
With `CCCCCN=C(N)NN=Cc1c[nH]c2ccc(OC)cc12` the Potency was 10.5 µM (active).
For `CC(C)(C)[N+]([O-])=Cc1ccc(S(=O)(=O)O)cc1S(=O)(=O)O`, the “viability (% of DMSO)” value was 104%.
With `O=S(=O)(O)CCSSCCS(=O)(=O)O` the “viability (% of DMSO)” value was 104%.
For `C[C@H]1C[C@H]2[C@@H]3CCC4=CC(=O)C=C[C@]4(C)[C@@H]3C(=O)C[C@]2(C)[C@@]1(O)C(=O)CO`, the “viability (% of DMSO)” value was 108%.
For `O=c1ccn([C@@H]2O[C@H](CO)[C@H](O)[C@@H]2F)c(=O)[nH]1`, the “viability (% of DMSO)” value was 108%.
With `CNC(=O)Nc1ccc(-c2nc(N3CC4CCC(C3)O4)c3cnn(C4CCC5(CC4)OCCO5)c3n2)cc1` the Potency was 0.0209 µM (active).
In the case of `C[C@@H]1[C@H](C)CC[C@]2(C(=O)O)CC[C@]3(C)C(=CC[C@@H]4[C@@]5(C)C[C@@H](O)[C@H](O)[C@@](C)(CO)[C@H]5CC[C@]43C)[C@@H]12`, the “viability (% of DMSO)” value is reported as 123%.
For `C#C[C@]1(O)CC[C@@H]2[C@@H]3CCC4=CC(=O)CC[C@@H]4[C@H]3CC[C@@]21CC`, the “viability (% of DMSO)” value was 93.3%.
For `O=C(O)CCCCC(CCSCc1ccccc1)SCc1ccccc1` (stereo not drawn), the “viability (% of DMSO)” value was 110%.

Test: Quantitative High-Throughput drug screen in 47 multiple myeloma cell lines against the NCATS MIPE library collection: KMS11_JCRBsus cell viability assay (AID 1919873); note: nearly all actives have a fitted effect of over 50% in size
Conditions: KMS11 myeloma viability, CellTiter-Glo ATP luminescence, 48 h; series mostly up to 45.8 µM; viability (% of control): at the top concentration
Method in brief: as §1
With `CC1=C(C(=O)Nc2cc3cn[nH]c3cc2F)C(c2ccc(Cl)cc2F)N=C(c2ccnc(Cl)c2)N1` (stereo not drawn) the Potency was 14.8 µM (active).
With `Nc1nc2c(c(=O)[nH]1)N(C=O)[C@H](CNc1ccc(C(=O)N[C@@H](CCC(=O)O)C(=O)O)cc1)CN2` the “viability (% of control)” value was 114%.
For `N=c1ccn2c(n1)O[C@H]1[C@@H](O)[C@@H](CO)O[C@H]12`, the Potency was 0.469 µM (active).
In the case of `C[C@H]1[C@@H](OC(=O)CCC(=O)O)O[C@@H]2O[C@@]3(C)CC[C@@H]4[C@H](C)CC[C@@H]1[C@@]24OO3`, the Potency is reported as 1.32 µM (active).
With `CC(C)n1cnc2c(NCCc3ccc(O)cc3)nc(-c3csc4ccccc34)nc21` the Potency was 18.7 µM (active).
In the case of `c1ccc(CNc2nc(NCc3ccccc3)c3ccccc3n2)cc1`, the Potency is reported as 11.8 µM (active).
In the case of `C#C[C@]1(O)CC[C@@H]2[C@@H]3CCc4cc(O)ccc4[C@H]3CC[C@@]21C`, the Potency is reported as 10.5 µM (active).
With `COc1cc([C@@H]2c3cc4c(cc3[C@@H](O[C@@H]3O[C@@H]5CO[C@@H](c6cccs6)O[C@@H]5[C@H](O)[C@@H]3O)[C@H]3COC(=O)[C@H]23)OCO4)cc(OC)c1O` the Potency was 1.32 µM (active).
With `CC(C)(N)c1ccc(-c2nc3ccccc3nc2-c2ccccc2)cc1` the Potency was 18.7 µM (active).
With `COc1cc2c(cc1OC)[C@@H]1C(=O)c3ccc4c(c3O[C@@H]1CO2)C=CC(C)(C)O4` the Potency was 0.0418 µM (active).
In the case of `O=C1NCCc2[nH]c(-c3ccncc3)cc21`, the Potency is reported as 5.26 µM (active).
In the case of `CCn1c(=O)c2c(nc(C=Cc3ccc(OC)c(OC)c3)n2C)n(CC)c1=O`, the “viability (% of control)” value is reported as 86.4%.
With `O=C(c1ccc(F)cc1)N1CCC[C@H](c2nc(-c3ccc(F)cc3)no2)C1` the “viability (% of control)” value was 114%.
In the case of `CO[C@@H]1[C@@H](O)[C@H](O)[C@@H](n2c3c(Cl)cccc3c3c4c(c5c6cccc(Cl)c6[nH]c5c32)C(=O)NC4=O)O[C@@H]1CO`, the Potency is reported as 2.96 µM (active).
In the case of `CCCCCN=C(N)NN=Cc1c[nH]c2ccc(OC)cc12`, the Potency is reported as 2.64 µM (active).
With `COc1cc(C(=O)NC2CCN(C)CC2)ccc1Nc1ncc2c(n1)N(C1CCCC1)CCC(=O)N2C(C)C` the Potency was 20.9 µM (active).
In the case of `CC(C)(C)[N+]([O-])=Cc1ccc(S(=O)(=O)O)cc1S(=O)(=O)O`, the “viability (% of control)” value is reported as 126%.
In the case of `N[C@H]1CN(c2c(F)cc3c(=O)c(C(=O)O)cn(C4C[C@@H]4F)c3c2Cl)CC12CC2` (stereo partly drawn), the “viability (% of control)” value is reported as 87.6%.
In the case of `CCc1cc(C(C)=NOCc2ccc(C3CCCCC3)c(C(F)(F)F)c2)ccc1CN1CC(C(=O)O)C1`, the “viability (% of control)” value is reported as 104%.
With `C[C@H]1C[C@H]2[C@@H]3CCC4=CC(=O)C=C[C@]4(C)[C@@H]3C(=O)C[C@]2(C)[C@@]1(O)C(=O)CO` the “viability (% of control)” value was 101%.
For `O=c1ccn([C@@H]2O[C@H](CO)[C@H](O)[C@@H]2F)c(=O)[nH]1`, the “viability (% of control)” value was 116%.
For `CC(C)c1cnn2c(NCc3ccccc3)cc(NCCCCCCN)nc12`, the Potency was 26.4 µM (active).
For `C[C@@H]1[C@H](C)CC[C@]2(C(=O)O)CC[C@]3(C)C(=CC[C@@H]4[C@@]5(C)C[C@@H](O)[C@H](O)[C@@](C)(CO)[C@H]5CC[C@]43C)[C@@H]12`, the “viability (% of control)” value was 134%.
In the case of `CCOc1cc2ncc(C#N)c(Nc3ccc(OCc4ccccn4)c(Cl)c3)c2cc1NC(=O)C=CCN(C)C`, the Potency is reported as 14.8 µM (active).
With `Cc1cnc(NC(=O)Nc2cc(Br)c(C)cc2OC[C@@H]2CNCCO2)cn1` the Potency was 5.26 µM (active).
With `CN1CCc2c(c3ccccc3n2Cc2ccc(C(=O)NO)cc2)C1` the Potency was 20.9 µM (active).
Potency is the fitted concentration of half-maximal effect.
